# Measurements: PubChem BioAssay (Tox21)
# Where “and” joins values, the source holds several entries; their conditions need not be identical. Equal entries are not always repeated. Records with an inconclusive call do not appear. Calls of active or inactive are those of the source. The call rests on the fitted dose curve; in most records, active means well fitted cell-killing curve with a large enough effect in the repeat runs; inconclusive means weak or mixed curves, or effect the other way; inactive means flat fitted curve, though single readings scatter.
# Assay: cAMP Responsive Elements (CRE) small molecule antagonists, cell-based qHTS assay: qHTS cell viability counter screen (AID 2060913); further: nearly all actives have a fitted effect of over 40% in size
# Settings: CRE-bla HEK293T viability, CellTiter-Glo luminescence, 5 h; series mostly up to 92.4 µM; viability change, negative = cytotoxic: at the top concentration
# How it was run: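 Steps: cells plated and held 18 hrs at 37 C/5% CO2; compounds and NKH477 (0.25 uM final) added; 3 hrs incubation; reporter substrate read; CellTiter-Glo added to measure cytotoxicity by luminescence.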
# On the % scale 0 is the no-effect control and ±100 the full control effect; potency means the concentration at half of the fitted maximal effect.
SMILES,"viability change, negative = cytotoxic",Potency
CN(C)CCN(C)C,-4.28% (inactive),–
COc1cc(CC#N)cc(OC)c1OC,-0.238% [at 42.5 µM] (inactive),–
CCCOC(=O)Cc1ccc(OCC(=O)N(CC)CC)c(OC)c1,-0.944% [at 42.5 µM] (inactive),–
CCOC(=O)COc1cc(-c2nn(C)c(OC(F)F)c2Cl)c(F)cc1Cl,0.562% (inactive),–
C[C@]12CC[C@@H](O)C[C@@H]1CC[C@@H]1[C@@H]2CC[C@]2(C)C(=O)CC[C@@H]12,-4.22% (inactive),–
CCN1CCC2(CC1)COc1cc3c(cc12)N(C(=O)c1ccc(-c2ccc(-c4nnc(C)o4)cc2C)cc1)CC3,–,56.4 µM (active)
CCOc1cccc(C2(N3CCN(c4ccccc4)CC3)CCC(C)CC2)c1 (stereo not given),4.25% (inactive),–
C=CC1(C)OC(=O)N(c2cc(Cl)cc(Cl)c2)C1=O (stereo not given),–,inactive
Clc1ccc(COC(Cn2ccnc2)c2ccc(Cl)cc2Cl)cc1 (stereo not given),–,50.8 µM (active) and 45.1 µM (active)
CC(C)(CCl)C(=O)Cl,-2.8% (inactive),–
CCOP(=S)(OCC)SCSC(C)(C)C,–,inactive
CCC1(c2ccccc2)C(=O)NC(=O)NC1=O,2.13% (inactive),–
OCCBr,1.63% (inactive),–
Oc1ccc(Cl)c(Cl)c1Cl,-20% (inactive),–
O=C(CCl)C(Cl)Cl,2.64% (inactive),–
O=C(N[C@@H]1N=C(c2ccccc2F)c2cccc3c2N(CC3)C1=O)c1cc2ccccc2[nH]1,-1.16% [at 42.5 µM] (inactive),–
N#CNC#N,-17.1% (inactive),–
CC(C)[N+](C)(CCC(C(N)=O)(c1ccccc1)c1ccccc1)C(C)C,-2.13% [at 42.5 µM] (inactive),–
CNC(=O)Oc1ccccc1C(C)C,2.93% (inactive),–
CN(C)[C@@H]1C(=O)C(C(N)=O)=C(O)[C@@]2(O)C(=O)C3=C(O)c4c(O)ccc(Cl)c4[C@@](C)(O)[C@H]3C[C@@H]12,5.46% (inactive),–

# Assay: cAMP Responsive Elements (CRE) small molecule agonists, cell-based qHTS assay: qHTS cell viability counter screen (AID 2060914); further: nearly all actives have a fitted effect of over 50% in size
# Settings: CRE-bla HEK293T viability, CellTiter-Glo luminescence, 5 h; series mostly up to 92.4 µM; activity change, negative = cytotoxicity: at the top concentration
# How it was run: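 In the same wells as the reporter read, viability of CRE-bla HEK 293T cells was quantified by CellTiter-Glo luminescence after a 3 h compound exposure.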
SMILES,Potency,"activity change, negative = cytotoxicity"
Nc1ccc(Br)cc1,inactive,–
C=C(C)C(=O)[O][Sn]([CH2]CCC)([CH2]CCC)[CH2]CCC,4.86 µM (active),–
CN1C(=O)NC(=O)C(C)(C2=CCCCC2)C1=O (stereo not given),–,1.19% [at 42.5 µM] (inactive)
CC(=O)C=C(C)C,inactive,–
CCCOC(=O)Cc1ccc(OCC(=O)N(CC)CC)c(OC)c1,–,-3% [at 42.5 µM] (inactive)
CCOC(=O)COc1cc(-c2nn(C)c(OC(F)F)c2Cl)c(F)cc1Cl,–,5.28% (inactive)
CCOP(=S)(OCC)SCSC(C)(C)C,inactive,–
Oc1ccc(Cl)c(Cl)c1Cl,–,-13.8% (inactive)
O=C(CCl)C(Cl)Cl,–,17.2% (inactive)
CN(C)[C@@H]1C(=O)C(C(N)=O)=C(O)[C@@]2(O)C(=O)C3=C(O)c4c(O)ccc(Cl)c4[C@@](C)(O)[C@H]3C[C@@H]12,–,14.5% (inactive)
